Assay results published in the supplement of paper PMC12645437, “Orthogonal IMiD-Degron Pairs Induce Selective Protein Degradation in Cells” (ACS Chemical Biology, 2025).
In all, about 8,300 sequences were measured (“log2 fold change of degron read counts, EGFP-low vs EGFP+ sorted cells (limma voom), compound-induced degradation”: median about -1.1, highest 2% from about 3.2 on). Many of the other results were omitted from the sample, so the highest values are more common in it than they were.

Molecular target: T1, CRBN, Q96SW2
T1 chain: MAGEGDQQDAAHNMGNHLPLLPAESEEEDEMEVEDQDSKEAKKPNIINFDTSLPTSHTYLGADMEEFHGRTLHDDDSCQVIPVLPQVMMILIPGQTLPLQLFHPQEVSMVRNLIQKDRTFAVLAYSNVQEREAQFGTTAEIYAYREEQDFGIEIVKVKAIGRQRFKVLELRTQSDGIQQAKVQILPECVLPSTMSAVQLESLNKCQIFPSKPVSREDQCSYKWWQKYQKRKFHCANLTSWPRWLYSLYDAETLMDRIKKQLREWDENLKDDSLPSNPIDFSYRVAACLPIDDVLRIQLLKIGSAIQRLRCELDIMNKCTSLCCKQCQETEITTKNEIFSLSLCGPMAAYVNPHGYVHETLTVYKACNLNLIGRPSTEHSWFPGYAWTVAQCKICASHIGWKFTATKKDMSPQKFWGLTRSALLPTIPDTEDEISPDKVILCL
Assay: log2 fold change of degron read counts, EGFP-low vs EGFP+ sorted cells (limma voom), compound-induced degradation; higher = more compound-induced degradation of the degron-EGFP fusion; degrons are variants of IKZF1/3 zinc finger 2; compound dose not given here
Details: Jurkat, 18 h
Method: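 Pooled library of 8380 IKZF3 ZF2 degron mutants (positions 146-167 varied within the IKZF3 130-189 degron; only the varied core is printed, flanks not printed) fused to EGFP with IRES-mCherry, lentivirally expressed in Jurkat cells. mCherry+ cells were treated with one IMiD compound for 18 h (dose not stated) and FACS-sorted into EGFP-low and EGFP+ populations. Degron sequences were counted by NGS, and log2FC (EGFP-low vs EGFP+) was estimated by limma voom over 3 biological replicates.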

[1] = compound: compound 19 (5-tert-butyl-thalidomide)
[2] = compound: compound 22 (5-morpholino-thalidomide)
[3] = compound: compound 33 (diphenyl IMiD analogue)
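Also: pooled lentiviral library of zinc finger degron-EGFP fusions in mCherry-positive Jurkat cells, FACS-sorted after compound exposure, with degron abundance counted by next-generation sequencing.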

## FICNICGADFTQKGNLLRHIKL [46F_47I_49N_50I_52G_53A_54D_55F_67L_, Q9UKT9]
[1]
  log2 fold change of degron read counts: -2.47
[2]
  log2 fold change of degron read counts: -1.85
[3]
  log2 fold change of degron read counts: -1.03
compound: thalidomide
  log2 fold change of degron read counts: -0.92

## FTCDVCGAIFTQKGNLLRHIKL [46F_47T_49D_50V_52G_53A_54I_55F_67L_, Q9UKT9]
[1]
  log2 fold change of degron read counts: -2.2
[2]
  log2 fold change of degron read counts: -1.5
[3]
  log2 fold change of degron read counts: -0.885
compound: thalidomide
  log2 fold change of degron read counts: -0.951

## FACEICGRYFTQKGNLLRHIKL [46F_47A_49E_50I_52G_53R_54Y_55F_67L_, Q9UKT9]
[1]
  log2 fold change of degron read counts: 1.02
[2]
  log2 fold change of degron read counts: -1.33
[3]
  log2 fold change of degron read counts: -1.87
compound: thalidomide
  log2 fold change of degron read counts: -1.22

## FYCPICGAMFTQKGNLLRHIKL [46F_47Y_49P_50I_52G_53A_54M_55F_67L_, Q9UKT9]
[1]
  log2 fold change of degron read counts: 2.65
[2]
  log2 fold change of degron read counts: 2.73
[3]
  log2 fold change of degron read counts: 2.02
compound: thalidomide
  log2 fold change of degron read counts: 0.0372

## FVCPICGAMFTQKGNLLRHIKL [46F_47V_49P_50I_52G_53A_54M_55F_67L_, Q9UKT9]
[1]
  log2 fold change of degron read counts: -0.498
[2]
  log2 fold change of degron read counts: 1.33
[3]
  log2 fold change of degron read counts: 1.86
compound: thalidomide
  log2 fold change of degron read counts: 1.85

## FQCPICGADFTQKGNLLRHIKL [46F_47Q_49P_50I_52G_53A_54D_55F_67L_, Q9UKT9]
[1]
  log2 fold change of degron read counts: 0.457
[2]
  log2 fold change of degron read counts: 1.55
[3]
  log2 fold change of degron read counts: 2.48
compound: thalidomide
  log2 fold change of degron read counts: 3.81

## FVCPICGADFTQKGNLLRHIKL [46F_47V_49P_50I_52G_53A_54D_55F_67L_, Q9UKT9]
[1]
  log2 fold change of degron read counts: -1.19
[2]
  log2 fold change of degron read counts: 1.3
[3]
  log2 fold change of degron read counts: 1.21
compound: thalidomide
  log2 fold change of degron read counts: 1.95

## FHCPICGAMFTQKGNLLRHIKL [46F_47H_49P_50I_52G_53A_54M_55F_67L_, Q9UKT9]
[1]
  log2 fold change of degron read counts: 1.97
[2]
  log2 fold change of degron read counts: 1.9
[3]
  log2 fold change of degron read counts: 1.34
compound: thalidomide
  log2 fold change of degron read counts: 0.306

## FSCPICGAMFTQKGNLLRHIKL [46F_47S_49P_50I_52G_53A_54M_55F_67L_, Q9UKT9]
[1]
  log2 fold change of degron read counts: 1.66
[2]
  log2 fold change of degron read counts: 1.01
[3]
  log2 fold change of degron read counts: 1.5
compound: thalidomide
  log2 fold change of degron read counts: 0.771

## FGCPICGAMFTQKGNLLRHIKL [46F_47G_49P_50I_52G_53A_54M_55F_67L_, Q9UKT9]
[1]
  log2 fold change of degron read counts: 3.33
[2]
  log2 fold change of degron read counts: 2.19
[3]
  log2 fold change of degron read counts: 1.89
compound: thalidomide
  log2 fold change of degron read counts: 0.606

## FSCPICGADFTQKGNLLRHIKL [46F_47S_49P_50I_52G_53A_54D_55F_67L_, Q9UKT9]
[1]
  log2 fold change of degron read counts: 1.3
[2]
  log2 fold change of degron read counts: 0.182
[3]
  log2 fold change of degron read counts: 1.52
compound: thalidomide
  log2 fold change of degron read counts: 0.227

## FQCPICGAMFTQKGNLLRHIKL [46F_47Q_49P_50I_52G_53A_54M_55F_67L_, Q9UKT9]
[1]
  log2 fold change of degron read counts: -0.249
[2]
  log2 fold change of degron read counts: 2.56
[3]
  log2 fold change of degron read counts: 2.51
compound: thalidomide
  log2 fold change of degron read counts: 3.62

## FGCNICGACFTQKGNLLRHIKL [46F_47G_49N_50I_52G_53A_54C_55F_67L_, Q9UKT9]
[1]
  log2 fold change of degron read counts: 1.07
[2]
  log2 fold change of degron read counts: 2.09
[3]
  log2 fold change of degron read counts: 1.61
compound: thalidomide
  log2 fold change of degron read counts: 0.355

## FDCNVCGAMFTQKGNLLRHIKL [46F_47D_49N_50V_52G_53A_54M_55F_67L_, Q9UKT9]
[1]
  log2 fold change of degron read counts: -2.41
[2]
  log2 fold change of degron read counts: -2.06
[3]
  log2 fold change of degron read counts: -1.24
compound: thalidomide
  log2 fold change of degron read counts: -0.963

## FECPQCGAKFTQKGNLLRHIKL [46F_47E_49P_50Q_52G_53A_54K_55F_67L_, Q9UKT9]
[1]
  log2 fold change of degron read counts: -1.95
[2]
  log2 fold change of degron read counts: -2.7
[3]
  log2 fold change of degron read counts: -2.13
compound: thalidomide
  log2 fold change of degron read counts: 0.127

## FWCDICGALFTQKGNLLRHIKL [46F_47W_49D_50I_52G_53A_54L_55F_67L_, Q9UKT9]
[1]
  log2 fold change of degron read counts: 2.43
[2]
  log2 fold change of degron read counts: 2.23
[3]
  log2 fold change of degron read counts: 0.921
compound: thalidomide
  log2 fold change of degron read counts: -1.11

## FNCPICGAGFTQKGNLLRHIKL [46F_47N_49P_50I_52G_53A_54G_55F_67L_, Q9UKT9]
[1]
  log2 fold change of degron read counts: 2.9
[2]
  log2 fold change of degron read counts: 0.718
[3]
  log2 fold change of degron read counts: 0.577
compound: thalidomide
  log2 fold change of degron read counts: 0.35

## LVCEICGFFCTQKGNLLRHIKL [46L_47V_49E_50I_52G_53F_54F_55C_67L_, Q9UKT9]
[1]
  log2 fold change of degron read counts: 0.178
[2]
  log2 fold change of degron read counts: 0.388
[3]
  log2 fold change of degron read counts: 0.876
compound: thalidomide
  log2 fold change of degron read counts: 1.42

## FNCPICGACFTQKGNLLRHIKL [46F_47N_49P_50I_52G_53A_54C_55F_67L_, Q9UKT9]
[1]
  log2 fold change of degron read counts: 2.34
[2]
  log2 fold change of degron read counts: 1.06
[3]
  log2 fold change of degron read counts: 1.37
compound: thalidomide
  log2 fold change of degron read counts: 0.843

## FSCPICGACFTQKGNLLRHIKL [46F_47S_49P_50I_52G_53A_54C_55F_67L_, Q9UKT9]
[1]
  log2 fold change of degron read counts: 2.84
[2]
  log2 fold change of degron read counts: 2.22
[3]
  log2 fold change of degron read counts: 2.64
compound: thalidomide
  log2 fold change of degron read counts: 1.47

## FMCPICGACFTQKGNLLRHIKL [46F_47M_49P_50I_52G_53A_54C_55F_67L_, Q9UKT9]
[1]
  log2 fold change of degron read counts: -0.174
[2]
  log2 fold change of degron read counts: 0.429
[3]
  log2 fold change of degron read counts: 2.49
compound: thalidomide
  log2 fold change of degron read counts: 1.41

## FDCPICGACFTQKGNLLRHIKL [46F_47D_49P_50I_52G_53A_54C_55F_67L_, Q9UKT9]
[1]
  log2 fold change of degron read counts: 1.96
[2]
  log2 fold change of degron read counts: 0.401
[3]
  log2 fold change of degron read counts: 2.22
compound: thalidomide
  log2 fold change of degron read counts: 2.13

## FQCPICGACFTQKGNLLRHIKL [46F_47Q_49P_50I_52G_53A_54C_55F_67L_, Q9UKT9]
[1]
  log2 fold change of degron read counts: 0.828
[2]
  log2 fold change of degron read counts: 3.06
[3]
  log2 fold change of degron read counts: 2.53
compound: thalidomide
  log2 fold change of degron read counts: 3.77

## FYCPICGACFTQKGNLLRHIKL [46F_47Y_49P_50I_52G_53A_54C_55F_67L_, Q9UKT9]
[1]
  log2 fold change of degron read counts: 3.5
[2]
  log2 fold change of degron read counts: 3.63
[3]
  log2 fold change of degron read counts: 2.59
compound: thalidomide
  log2 fold change of degron read counts: 1.59

## FCCPICGACFTQKGNLLRHIKL [46F_47C_49P_50I_52G_53A_54C_55F_67L_, Q9UKT9]
[1]
  log2 fold change of degron read counts: 2.52
[2]
  log2 fold change of degron read counts: 2.23
[3]
  log2 fold change of degron read counts: 2.82
compound: thalidomide
  log2 fold change of degron read counts: 2.11

## FWCPICGACFTQKGNLLRHIKL [46F_47W_49P_50I_52G_53A_54C_55F_67L_, Q9UKT9]
[1]
  log2 fold change of degron read counts: 3.58
[2]
  log2 fold change of degron read counts: 3.31
[3]
  log2 fold change of degron read counts: 2.4
compound: thalidomide
  log2 fold change of degron read counts: 1.46

## FLCPICGACFTQKGNLLRHIKL [46F_47L_49P_50I_52G_53A_54C_55F_67L_, Q9UKT9]
[1]
  log2 fold change of degron read counts: 0.664
[2]
  log2 fold change of degron read counts: -0.175
[3]
  log2 fold change of degron read counts: 1.79
compound: thalidomide
  log2 fold change of degron read counts: 1.62

## FICPICGACFTQKGNLLRHIKL [46F_47I_49P_50I_52G_53A_54C_55F_67L_, Q9UKT9]
[1]
  log2 fold change of degron read counts: -0.628
[2]
  log2 fold change of degron read counts: 2.02
[3]
  log2 fold change of degron read counts: 1.94
compound: thalidomide
  log2 fold change of degron read counts: 2.17

## FACPICGACFTQKGNLLRHIKL [46F_47A_49P_50I_52G_53A_54C_55F_67L_, Q9UKT9]
[1]
  log2 fold change of degron read counts: 3.48
[2]
  log2 fold change of degron read counts: 2.09
[3]
  log2 fold change of degron read counts: 1.78
compound: thalidomide
  log2 fold change of degron read counts: 1.06

## FVCPICGACFTQKGNLLRHIKL [46F_47V_49P_50I_52G_53A_54C_55F_67L_, Q9UKT9]
[1]
  log2 fold change of degron read counts: 0.0061
[2]
  log2 fold change of degron read counts: 2.13
[3]
  log2 fold change of degron read counts: 2.08
compound: thalidomide
  log2 fold change of degron read counts: 2.38
